Bioassay records: PubChem BioAssay, National Center for Advancing Translational Sciences (NCATS)
UDG counter: blocks uracil-DNA glycosylase in AID counter-screen. Potency, µM (doses to about 115 µM), without a hit: at the top dose activity change, negative = inhibition, actives largely listed as inhibitors. hit rate 0.14% among 91,000. FRET deamination/UDG coupled assay, UDG read, 4 h; further: nearly all actives have a fitted effect of over 65% in size
AID inh: activation induced cytidine deaminase inhibition; Q9GZX7; AID deamination FRET fluorescence, UDG-coupled, 4 h; Potency, µM (highest dose often 115 µM), most hits filed as inhibitors; hit rate 0.32% among 91,000; AID 1347428; further: nearly all actives have a fitted effect of over 25% in size
Target sequence (Q9GZX7 whole entry, looked up): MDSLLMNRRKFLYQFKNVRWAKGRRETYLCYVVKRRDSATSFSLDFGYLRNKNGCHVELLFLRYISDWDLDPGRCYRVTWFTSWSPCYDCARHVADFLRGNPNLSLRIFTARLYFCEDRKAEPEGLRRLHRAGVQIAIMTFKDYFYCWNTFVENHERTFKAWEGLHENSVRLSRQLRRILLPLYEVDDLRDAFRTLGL
Starred values were filed as active, the others as inactive; i = inactive; ? = inconclusive; [ ] = dose if it differs, or a comment. This is a sample that favours compounds with a hit; in the whole collection about 0.47% have one here. The call rests on the fitted dose curve; in most records, active means well fitted curve in the direction sought with a large enough effect; inconclusive means small, poorly fitted or top-dose-only effect, or another doubt; inactive means no such curve, though single readings can be large; an effect the other way counts as inactive or inconclusive. On the % scale 0 is the no-effect control and ±100 the full control effect; potency means the concentration at half of the fitted maximal effect.

SMILES | UDG counter | AID inh
COc1ccccc1Cc1nc2ccccc2nc1SCC(=O)N1CCCCC1 | 89.1µM* | ?
CCOc1ccccc1NC(=O)C(CC)Sc1nc2ncccc2[nH]1 (stereo not given) | -2.2%[57.5 µM] | i
COc1ccccc1NC(=O)C1CCN(c2nccnc2Sc2ccc(C)cc2)CC1 | ? | i
Cc1ccccc1NC(=O)C1=Cc2sc3c(c2CS1)CCCC3 | -15.5% | i
COCCCNC(=O)c1oc2c(c1C)-c1nn(Cc3ccc(Cl)cc3)cc1CC2 | -13.8%[57.5 µM] | i
N#Cc1c(/N=C/c2cccc(Br)c2)sc2c1CCCC2 | -1.7% | i
COc1ccc2c(C)c(CCC(=O)Nc3ccc(Br)c(C)c3)c(=O)oc2c1 | 2.4% | i
O=C1C(SCCO)=C(SCCO)C(=O)c2ccccc21 | -10.3% | 11.2µM*
CCc1cc(C(c2ccc(OC)cc2)N2CCOCC2)c(NC(=O)c2ccco2)s1 (stereo not given) | -4.6% | i
COCC(=O)n1nc(NCc2ccccc2Cl)nc1NCc1ccccc1Cl | 4.5% | i
COc1cccc(C2CC(=O)Nc3ccsc32)c1OC (stereo not given) | 0.8% | i
Cc1nc(-c2ccc(F)cc2)sc1CCNC(=O)c1ccc(C(C)(C)C)cc1 | -12.9% | 15.8µM*
CCOc1ccccc1N1CC(c2nc3ccccc3n2CCCCOc2ccccc2)CC1=O (stereo not given) | -14.7% | i
COc1ccc(-c2cc(C(=O)NCCCOC(C)C)c3cc(Br)ccc3n2)cc1 | 5.9% | i
CCOc1ccc(NC(=O)CN(c2ccccc2OCC)S(=O)(=O)c2ccccc2)cc1 | -9.2%[57.5 µM] | ?
Cc1cc(N(CCO)Cc2ccccc2)n2nc(-c3ccc(C(C)(C)C)cc3)nc2n1 | -2.1% | i
Cc1cccc(N2CCN(C(=O)C(C)n3nc(C)n4c(cc5occc54)c3=O)CC2)c1C (stereo not given) | -18.2% | ?
O=C1c2ccccc2C(=O)C1(c1ccccc1)N1CCN(c2cccc(Cl)c2)CC1 | -7.6% | i
Cc1ccc(C)c(N(C)C(=O)C2CCN(c3ncnc4c3nc3n4CCCCC3)CC2)c1 | -10.1% | 79.4µM*
Cc1ccc(Sc2c(C)nn(-c3ccccc3)c2OC(=O)CC(C)C)cc1 | -18.9% | ?
COc1ccc2cc(C(=O)NCC3(N(C)C)CCCCCC3)[nH]c2c1 | -5.9% | i
CC(C)c1ccc(C(C)NC(=O)Cc2cccs2)cc1 (stereo not given) | 8.9% | i
CCOc1ccc(S(=O)(=O)Nc2nc3ccccc3nc2Nc2ccc(OC)cc2)cc1 | -1.4% | ?
CCNC(=O)C(C)NC(=O)C1(c2cccc(C)c2)CCCC1 (stereo not given) | 5.3% | i
CCCn1c(=O)c2ccccc2n(CC(=O)N(CC)c2cccc(C)c2)c1=O | -8.9% | i
SMILES | UDG counter | AID inh
COc1ccc(C)cc1NC(=O)Cn1nc(-c2cccs2)oc1=O | -13.2% | i
O=C1c2ccccc2C(=O)C1(c1ccccc1)N1CCN(c2cccc(C(F)(F)F)c2)CC1 | -14.1% | 25.1µM*
Cc1nc(-c2ccncc2)[nH]c(=O)c1CC(=O)N(C)C1CCCCC1 | 2.5% | 28.2µM*
COc1ccc(C(=O)/C(C#N)=C\c2cc(Br)c(O)c(OC)c2)cc1 | -6.4% | ?
CC(C)(C)OC(=O)N1CCC(c2c(C(=O)N3CCN(c4ccccc4F)CC3)cnn2-c2ccccc2Cl)CC1 | ? | 50.1µM*
Cc1cccc(C)c1OCCCCn1c(C2CC(=O)N(c3ccc(F)cc3)C2)nc2ccccc21 (stereo not given) | 79.4µM* | ?
NNc1ccc(Br)c2ccccc12 | -12.6% | i
COc1ccc(CCN2CCC(CNC(=O)c3cnn(-c4ccccc4)c3C3CCN(C(=O)OC(C)(C)C)CC3)CC2)cc1 | 42.7% | ?
Fc1ccc(CNC(=S)NCc2ccc(Cl)c(Cl)c2)cc1 | -11.2% | i
Cc1cccc(N(CC(=O)NCCc2ccccc2)S(=O)(=O)c2ccccc2)c1C | 3.0%[57.5 µM] | i
N#Cc1c(O)ccc(O)c1C#N | -3.8% | i
CC(C)(C)c1ccc(-c2nc(SCCCOc3ccccc3)n3[nH]c(=O)cc3n2)cc1 | -16.2% | 79.4µM*
Cc1nc2cccnc2n1C1CCN(S(=O)(=O)c2ccc(Cl)cc2)CC1 | ? | i
O=C(c1ccc(-n2cncn2)cc1)N1CCCC1c1nc2ccccc2[nH]1 (stereo not given) | -9.9% | i
CNC(=O)c1ccc2c(c1)OCC(=O)N2 | -3.0% | i
COc1ccc(C2CC(=O)Nc3ccsc32)cc1OCC(N)=O (stereo not given) | -0.9% | i
COc1ccc(CNCCC(c2ccc3c(c2)OCO3)c2ccccc2OC)cc1 (stereo not given) | -14.8% | 50.1µM*
O=C(/C=C/c1ccc(-c2ccccc2Cl)o1)c1ccc2ccccc2c1 | -4.5% | i
COc1cc(NC(=O)CSc2nc(-c3ccc(C)cc3)nc3c2Cc2ccccc2O3)cc(OC)c1 | -17.3% | i
Cc1cc(N(C)Cc2ccccc2)n2nc(-c3ccc(C(C)(C)C)cc3)nc2n1 | 0.0% | 35.5µM*
Nc1nccnc1C(=O)NCC(c1ccccc1)c1c[nH]c2ccccc12 (stereo not given) | -8.1% | i
Cc1ccc(CN(Cc2ccco2)C(=O)COc2cccc(C)c2C)o1 | -7.8%[57.5 µM] | 39.8µM*
CC(C)(C)OC(=O)N1CCC(c2c(C(=O)NCCc3ccccc3)cnn2-c2ccc(F)cc2F)CC1 | 50.8% | ?
Cc1ccc(-n2c(SCC(N)=O)nc3c(c2=O)C2(CCCC2)Cc2ccccc2-3)cc1 | 79.4µM* | i
CCN(CC)CCCNC(=O)c1oc2c(c1C)-c1nn(Cc3ccc(Cl)cc3)cc1CC2 | -12.3%[57.5 µM] | i
SMILES | UDG counter | AID inh
Cc1ccccc1-c1noc(CSc2nnc(Cc3ccccc3)n2-c2ccc(F)cc2)n1 | ? | 20µM*
COc1ccc2nc(Nc3nc(C)c(CCC(C)C)c(=O)[nH]3)nc(C)c2c1 | 2.9% | i
CCOC(=O)N1CCc2c(sc3c2c(=O)n(-c2ccc(CC)cc2)c(=O)n3Cc2cccc(Cl)c2)C1 | -5.3%[57.5 µM] | i
CNc1oc(-c2ccccc2F)nc1S(=O)(=O)c1ccc2c(c1)OCCO2 | 79.4µM* | i
Cc1ccc(Cl)cc1N1CCN(C(=O)C2CCN(Cc3nc(-c4ccc(Cl)cc4)oc3C)CC2)CC1 | 89.1µM* | ?
N#Cc1ccc(F)c(COC(=O)c2ccc(N3CCOCC3)nc2)c1 | -0.5% | i
Cc1cc(-n2c(C)nc3ccccc3c2=O)ccc1NC(=O)c1cccc([N+](=O)[O-])c1C | 89.1µM* | i
COc1ccc(N2CCN(C(=O)C3CCN(Cc4nc(-c5ccc(Cl)cc5)oc4C)CC3)CC2)cc1 | -7.5% | i
CC(C)Cc1ccc(S(=O)(=O)N2CCC(c3ccncc3)CC2)cc1 | -8.8% | 35.5µM*
O=C(Nc1ccc(OC(F)(F)F)cc1)C1CCN(S(=O)(=O)c2cccs2)CC1 | ? | i
COc1ccc(OCc2nc3ccccc3n2Cc2ccc(C(C)(C)C)cc2)cc1 | -24.8% | ?
Cc1cccc(CSc2nnc(COc3ccc(Cl)c(C)c3)n2C)c1 | -0.3% | ?
COc1ccc(-c2noc(CSc3nnc(-c4ccncc4)n3-c3cccc(C)c3)n2)cc1OC | 79.4µM* | ?
Cc1cccc(OCC(=O)N(Cc2ccc(N(C)C)cc2)Cc2ccco2)c1C | -18.5% | ?
O=C(Cc1n[nH]c(=O)c2ccccc12)Nc1ccc(S(=O)(=O)N2CCCC2)cc1 | -18.9% | 39.8µM*
CC(C)CCC(CCNC1CCC(C)CC1)C1CCOC(C)(C)C1 (stereo not given) | -8.8% | i
